From PubChem
Myeloid diff MLP = induction of myeloid progenitor differentiation, primary screen, cell-based, flow cytometry, MLPCN library; hit rate 1% among 360,000; AID 624256, 2012; ER-HoxA9 myeloid progenitors, lysozyme-GFP differentiation; calls only at 10 µM;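 active means normalized GFP-positive differentiation at or above the plate's own cutoff, the solvent-only control mean plus 3 SD; inconclusive means no clear call, values can overlap the other calls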;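 further: cells exposed to compound for four days before flow analysis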
Granule exo inh = LAMP-1 surface exposure blockers, TALL-104 cells – cell-based, flow cytometry, MLPCN library, primary screen | TALL-104 LAMP-1 surface exposure; cells stimulated with thapsigargin and PMA | inhibition, % at 10 µM | hit rate 0.66% among 360,000;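 active means inhibition above about 55%, limit read from the data; inconclusive means no clear call, values can overlap the other calls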
ABCB6 inh 2 = ABCB6 transporter inhibitors, primary screen, K562-ABCB6 cells, flow cytometry, MLPCN library. fluorescence ratio to DMSO, % at 10 µM. AID 602162, 2011. K562-ABCB6 porphyrin accumulation, 1 h; hits give low values. hit rate 0.19% among 360,000. ATP-binding cassette sub-family B member 6 (Homo sapiens), Q9NP58;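 active means fluorescence ratio to DMSO below 75%, the collection mean minus 3 SD; inconclusive means too few cells collected in the well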;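 further: signal is porphyrin accumulated inside mitochondria; 100% equals median channel fluorescence of DMSO control wells; lower ratio means ABCB6 inhibition with less porphyrin fluorescence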
Target sequence (Q9NP58 whole entry, looked up): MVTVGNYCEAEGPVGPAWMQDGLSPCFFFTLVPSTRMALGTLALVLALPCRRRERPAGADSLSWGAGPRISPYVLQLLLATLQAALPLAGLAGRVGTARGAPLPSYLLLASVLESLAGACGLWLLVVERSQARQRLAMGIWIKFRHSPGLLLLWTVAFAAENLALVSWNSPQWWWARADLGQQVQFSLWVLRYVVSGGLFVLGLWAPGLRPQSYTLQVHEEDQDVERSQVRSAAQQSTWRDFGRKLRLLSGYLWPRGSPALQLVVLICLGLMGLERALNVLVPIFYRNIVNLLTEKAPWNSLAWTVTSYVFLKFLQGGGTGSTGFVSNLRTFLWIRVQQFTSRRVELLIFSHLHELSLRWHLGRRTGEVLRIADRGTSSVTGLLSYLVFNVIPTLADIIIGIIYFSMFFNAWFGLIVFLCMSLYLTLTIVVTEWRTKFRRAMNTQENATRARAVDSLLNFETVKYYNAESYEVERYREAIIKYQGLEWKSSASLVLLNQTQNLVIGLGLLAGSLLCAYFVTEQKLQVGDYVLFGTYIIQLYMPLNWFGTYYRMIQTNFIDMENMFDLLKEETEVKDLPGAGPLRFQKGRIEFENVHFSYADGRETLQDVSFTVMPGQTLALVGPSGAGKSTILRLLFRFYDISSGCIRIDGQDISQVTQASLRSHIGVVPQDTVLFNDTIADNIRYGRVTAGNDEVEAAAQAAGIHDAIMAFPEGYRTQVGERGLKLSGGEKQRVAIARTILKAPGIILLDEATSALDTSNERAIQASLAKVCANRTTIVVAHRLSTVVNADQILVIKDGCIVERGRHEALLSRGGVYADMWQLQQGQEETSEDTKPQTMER
Myeloid diff CP1 = inducers of myeloid progenitor differentiation, confirmation, cell-based, GFP/Mac1 flow cytometry, cherry pick 01 | hit rate 2% among 2,300 | shares compounds with Myeloid diff MLP | ER-HoxA9 myeloid progenitors, GFP/Mac1 double-positive flow | calls only;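 active means share of green or green-and-red cells above 9 and 9% in run 1 or 4 and 3% in run 2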
GFP autofluor = counter-screen for myeloid differentiation promoters: compound fluorescence | shares compounds with Myeloid diff MLP | fluorescence response, % (no concentration beside the values) | ER-HoxA9 myeloid progenitors, no estrogen, GFP autofluorescence flow cytometry; vehicle wells 0%, positive control 100% | hit rate 7.4% among 2,300;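 active means over 5% cells positive for green fluorescent reporter, or over 2% positive for both it and APC stain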;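 further: range taken on the double positive population between DMSO and positive control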
Starred values were filed as active, the others as inactive. Only some compounds are listed: those with a hit (about 1.8% of all), similar ones and a draw of the others.

Results for COc1ccc(-n2nc3ccc(N)cc3n2)cc1Cl ?
Myeloid diff MLP: inactive; Granule exo inh: 1; ABCB6 inh 2: 103; Myeloid diff CP1: inactive; GFP autofluor: 0

Results for CNCCCOc1ccc(C)cc1OC ?
Myeloid diff MLP: inactive; Granule exo inh: -1; ABCB6 inh 2: 101; Myeloid diff CP1: inactive; GFP autofluor: 0

Results for COc1cccc(-c2ccc(NC(=O)C3CCCN(Cc4cnn(C)c4C)C3)cc2)c1 (stereo unspecified) ?
Myeloid diff MLP: inconclusive; Granule exo inh: -5; ABCB6 inh 2: 95

Results for COc1ccc(NC(=O)N(C)[C@H]2C[C@H]3c4[nH]c5ccc(-c6ccc7c(c6)OCO7)cc5c4CCN3C[C@H]2[C@H](C)O)cc1 ?
Myeloid diff MLP: inactive; Granule exo inh: 34; ABCB6 inh 2: 103; Myeloid diff CP1: inactive; GFP autofluor: 0

What do the screens show for `Nc1ccc(S(=O)(=O)Nc2nccc(/C=C/c3cccc([N+](=O)[O-])c3)n2)cc1`?
Myeloid diff MLP: inactive; Granule exo inh: 6; ABCB6 inh 2: 91

How did CCOCCn1c(CN(Cc2ccccc2)Cc2ccccc2)nc2c1c(=O)n(C)c(=O)n2C do in these assays?
Myeloid diff MLP: inconclusive; Granule exo inh: -1; ABCB6 inh 2: 91

Results for Cc1cc(/C=C2\Cc3ccccc3C2=O)c(C)n1-c1ccccc1 ?
Myeloid diff MLP: active; Granule exo inh: 2; ABCB6 inh 2: 95; Myeloid diff CP1: inactive; GFP autofluor: 11*

How did CC(C)C[C@H]1CNC(=S)N1CC1CCCN1C[C@H](Cc1ccc(O)cc1)N1C[C@H](Cc2ccccc2)N(CC2CCCCC2)C1=S (stereo partly specified) do in these assays?
Myeloid diff MLP: inactive; Granule exo inh: 12; ABCB6 inh 2: 98

Results for CCC(C)NC(=O)Cn1c(=O)n(-c2ccccc2)c(=O)c2ccc(C(=O)NCc3ccco3)cc21 (stereo unspecified) ?
Myeloid diff MLP: inactive; Granule exo inh: -1; ABCB6 inh 2: 90

How did CCCNC(=O)COC(=O)c1ccccc1OCc1ccc(Cl)cc1 do in these assays?
Myeloid diff MLP: active; Granule exo inh: 1; ABCB6 inh 2: 98; Myeloid diff CP1: inactive; GFP autofluor: 0

What do the screens show for `C=CCNc1nc(-c2cccc(OC)c2O)nc2ccccc12`?
Myeloid diff MLP: inactive; Granule exo inh: -3; ABCB6 inh 2: 95

How did CCNc1nnc(SCC(=O)N2c3ccccc3NC(=O)CC2C)s1 (stereo unspecified) do in these assays?
Myeloid diff MLP: inactive; Granule exo inh: 11; ABCB6 inh 2: 103

Results for OCc1ccc(-c2cccc3nccn23)cc1 ?
Myeloid diff MLP: inactive; Granule exo inh: inconclusive; ABCB6 inh 2: 98

How did CCCC(O)(CCN1CCCCC1)c1ccc(OCC)cc1 (stereo unspecified) do in these assays?
Myeloid diff MLP: inactive; Granule exo inh: 6; ABCB6 inh 2: 98

What do the screens show for `CCCN1CCC(=O)N(CCOc2ccccc2)CC1`?
Myeloid diff MLP: inactive; Granule exo inh: 33; ABCB6 inh 2: 97

Results for COc1ccc(C2=CSC3=NNC4(CCCCC4)NN23)cc1 ?
Myeloid diff MLP: inactive; Granule exo inh: 0; ABCB6 inh 2: 106

Results for COc1cccc(C(=O)Nc2ccc(F)cc2F)c1 ?
Myeloid diff MLP: inactive; Granule exo inh: -2; ABCB6 inh 2: 99; Myeloid diff CP1: inactive; GFP autofluor: 0

How did CC1CCN(c2nc(CN3CCCCC3)nc3scc(-c4ccccc4)c23)CC1 do in these assays?
Myeloid diff MLP: inactive; Granule exo inh: 30; ABCB6 inh 2: 93; Myeloid diff CP1: inactive; GFP autofluor: 0

What do the screens show for `COc1ccc(OC)c(N(CC(=O)N2CCCC2)S(=O)(=O)c2ccc(OC)c(OC)c2)c1`?
Myeloid diff MLP: inactive; Granule exo inh: -1; ABCB6 inh 2: 98

What do the screens show for `CSc1nc(N)nc(SCC(=O)Nc2cccc(F)c2)c1C#N`?
Myeloid diff MLP: inactive; Granule exo inh: -4; ABCB6 inh 2: 94

How did COCCNC(=O)C1(C)CCCN(Cc2cc(C(F)(F)F)ccc2Cl)C1 (stereo unspecified) do in these assays?
Myeloid diff MLP: inactive; Granule exo inh: 49; ABCB6 inh 2: 100

Results for CC1=C(C(=O)OCc2ccc3c(c2)OCO3)C(c2ccc(Cl)cc2)NC(=O)N1 (stereo unspecified) ?
Myeloid diff MLP: inconclusive; Granule exo inh: -11; ABCB6 inh 2: 102

What do the screens show for `COc1ccc(CCNS(=O)(=O)c2cccc(F)c2)cc1OC`?
Myeloid diff MLP: inactive; Granule exo inh: -2; ABCB6 inh 2: 103; Myeloid diff CP1: inactive; GFP autofluor: 0

How did O=C(Nc1ccc(Cl)cc1)Nc1ccon1 do in these assays?
Myeloid diff MLP: inactive; Granule exo inh: 0; ABCB6 inh 2: 91

How did Cc1ccc(C)c(N(CC(=O)NC2CCCC2)C(=O)c2oc(C(C)(C)C)cc2C)c1 do in these assays?
Myeloid diff MLP: inactive; Granule exo inh: 2; ABCB6 inh 2: 95; Myeloid diff CP1: inactive; GFP autofluor: 0

How did CN1C(=S)N(c2cccnc2)C(=O)/C1=C\c1ccc(C(C)(C)C)cc1 do in these assays?
Myeloid diff MLP: inactive; Granule exo inh: 22; ABCB6 inh 2: 91

Results for Cc1ccc(-n2c3c(cc(C(=O)NC4CCSC4=O)c2=O)C(=O)CC(C)(C)C3)cc1 (stereo unspecified) ?
Myeloid diff MLP: inactive; Granule exo inh: 4; ABCB6 inh 2: 102

How did O=C(CSc1nc2ccccc2n1CC(=O)N1CCCC1)N1CCN(C(=O)c2ccco2)CC1 do in these assays?
Myeloid diff MLP: inactive; Granule exo inh: -2; ABCB6 inh 2: 98; Myeloid diff CP1: inactive; GFP autofluor: 0

How did COc1ccc(CN2C=C3C(=O)C(C)(OC(=O)CCc4ccccc4)C(=O)C=C3C=C2c2ccc(C#N)cc2)cc1 (stereo unspecified) do in these assays?
Myeloid diff MLP: inactive; Granule exo inh: 1; ABCB6 inh 2: 104

Results for COc1ccc(OCc2nnc(SCC(=O)NC3CC3)n2C)cc1 ?
Myeloid diff MLP: inactive; Granule exo inh: -9; ABCB6 inh 2: 105

What do the screens show for `Cc1cccc(C)c1NC(=O)CNC(=O)C1CCCN(C(=O)c2ccc(Cl)cc2)C1` (stereo unspecified)?
Myeloid diff MLP: inactive; Granule exo inh: 3; ABCB6 inh 2: 100

How did Cc1cc(/C=C2\SC(=S)NC2=O)c(C)[nH]1 do in these assays?
Myeloid diff MLP: inactive; Granule exo inh: -2; ABCB6 inh 2: 98; Myeloid diff CP1: inactive; GFP autofluor: 7.3*

What do the screens show for `Cc1ccc(S(=O)(=O)c2nc(S(C)(=O)=O)sc2N2CCCCCC2)cc1`?
Myeloid diff MLP: inactive; Granule exo inh: 0; ABCB6 inh 2: 76
